CHX counter: Cycloheximide Counterscreen for Small Molecule Inhibitors of Shiga Toxin; cell reporter, cycloheximide protein synthesis inhibition counterscreen; max response, %; 300,000 tested, 12% active; AID 2314, 2010; in the data active = max response mostly above about 13%, no sharp cut-off; inactive = mostly below about 14%; note: read at 38.3 µM for the half of the compounds with a filed dose
Pf growth 96h: Primary qHTS for delayed death inhibitors of the malarial parasite plastid, 96 hour incubation | P. falciparum luciferase reporter growth, 96 h | Potency, µM (series often up to 28.7 µM), most hits filed as inhibitors | 320,000 tested, 6.9% active | AID 504834, 2011
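P. falciparum expressing integrated firefly luciferase grown in erythrocytes (2% hematocrit, 0.05% parasitemia final) with compounds for 96 hours at 37 C, 5% CO2. Growth inhibition read as loss of luminescence after adding luciferase detection reagent.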
Shiga inhibitor: A qHTS for Small Molecule Inhibitors of Shiga Toxin | inhibition, % at 38.7 µM | AID 2315, 2010 | Vero cells, Shiga toxin protein synthesis inhibition reporter | 290,000 tested, 9.2% active; in the data active = inhibition mostly above about 28%, no sharp cut-off; inactive = mostly below about 43%
Pf growth 48h: Primary qHTS for delayed death inhibitors of the malarial parasite plastid, 48 hour incubation; P. falciparum luciferase growth in erythrocytes, 48 h; Potency, µM (top dose mostly 28.7 µM), actives largely listed as inhibitors; 310,000 tested, 5.9% active
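In quantitative HTS format, infected erythrocytes bearing luciferase-reporter parasites were treated for a single generation at 37 C. Luminescence after adding detection reagent served as the growth measure.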
A number is an active result; – = inactive; ? = inconclusive; · = no result given. The list is not random: actives were taken first. Their share in the collection is about 21%. Unless noted, calls come from the whole dose curve; as a rule, active = well fitted inhibition curve with a large enough effect; inconclusive = small, poorly fitted or top-dose-only effect, or another doubt; inactive = no such curve, though single readings can be large or run the other way.

SMILES	CHX counter	Pf growth 96h	Shiga inhibitor	Pf growth 48h
O=[N+]([O-])c1cc(Cl)ccc1Oc1ccc(-c2nnco2)cc1	–	?	–	?
CC(=O)OCCCN1C(=O)c2ccc(Br)cc2C1=O	–	–	–	–
Fc1ccc(CNc2nc(-c3cccnc3)nc3ccccc23)cc1	–	?	–	12µM
Cc1ccc(S(=O)(=O)c2cc3c(=O)n4ccccc4nc3n(CCc3ccccc3)c2=N)cc1	–	–	–	2.1µM
CC(=O)c1cccc(NC(=O)CNC(=O)c2cc3ccccc3o2)c1	–	–	–	–
CC(C)c1cc2cc3ccc(=O)oc3cc2o1	32.9	?	64.4	·
CC1CCCC(NC(=O)CCS(=O)(=O)c2ccc3c(c2)NC(=O)CS3)C1C (stereo not given)	–	13µM	–	–
CC(C)(C)N1C(=O)[C@H]2[C@@H](c3ccc(Br)cc3)N3C(=O)N(c4cccc(Br)c4)C(=O)[C@@]3(Cc3ccccc3)[C@H]2C1=O	–	?	–	?
CCn1c(COc2ccc3c(c2)OCO3)nnc1SCC(=O)c1ccc(Cl)cc1	–	·	–	–
S=c1[nH]nc(Cn2c(-c3ccccn3)nc3ccccc32)n1-c1ccc2c(c1)OCCO2	62	?	85	–
NS(=O)(=O)c1ccc(CCNC(=O)CCCC2=NS(=O)(=O)c3ccccc3N2)cc1	–	5.2µM	–	–
CCc1ccc(OCC(=O)NNC(=O)C2CCC2)cc1	·	?	·	–
CN(c1ccccc1)S(=O)(=O)c1cccc(NC(=O)CN2CCc3ccccc3C2)c1	–	10µM	–	–
CCCN(C(=O)CSCc1ccc(Cl)cc1)c1c(N)n(Cc2ccccc2)c(=O)[nH]c1=O	·	–	·	?
COc1ccc(OC)c(C(c2nnnn2Cc2ccco2)N2CCN(C)CC2)c1 (stereo not given)	–	?	–	–
CCN(CC)C(=O)COc1ccc(/C(C)=N/NC(=O)c2ccccc2O)cc1	28.4	–	–	–
O=C(Nc1nc2ccccc2s1)C1CCN(S(=O)(=O)c2cc([N+](=O)[O-])ccc2Cl)CC1	21	?	50	?
Cc1cc(OCc2cccc(Cl)c2)c(C)cc1CN1CCOCC1	24	?	–	–
CCOC(=O)C1CCN(C(=O)COC(=O)c2ccccc2C(=O)c2ccc(Cl)cc2)CC1	·	–	·	?
CS(=O)(=O)Nc1ccc(C2=NN(C(=O)CCCC(=O)O)C(c3cccs3)C2)cc1 (stereo not given)	–	1.9µM	–	–
COc1ccc(-c2noc(-c3ccc4c(c3)OCO4)n2)cc1	14	?	–	–
CCn1cc(C(=O)O)c(=O)c2cc(F)c(N3CCN(C(=S)NC(=O)c4ccccc4Cl)CC3)cc21	–	?	–	5.2µM
COc1ccc(NC(=O)C2CCC(=O)N2C(=O)OCc2ccccc2)cc1 (stereo not given)	–	?	–	–
COc1ccc(C(=O)Nc2ccnn2C2CCN(Cc3cn(C)nc3C)CC2)cc1	–	–	–	–
COc1ccc([C@@H]2[C@@H]3C(=O)N(C(C)(C)C)C(=O)[C@@H]3[C@]3(C)C(=O)N(c4ccc(C(F)(F)F)cc4)C(=O)N23)cc1	21	?	24	?
SMILES	CHX counter	Pf growth 96h	Shiga inhibitor	Pf growth 48h
CCCCN(C)CCNC(=O)c1c[nH]c2ccc(S(=O)(=O)N(CC)CC)cc2c1=O	–	–	–	3.7µM
Cc1ccc(C(=O)Nc2ccc(F)cc2F)o1	44	–	–	·
Cc1ccc(C(=O)NNC(=O)CCC(=O)NCc2ccccc2)cc1Br	–	–	–	–
CCOc1ccc2nc(SCc3ccc(F)cc3)sc2c1	37	–	36	–
c1ccc(-n2nnnc2Sc2ncnc3sc4c(c23)CCCC4)cc1	–	1.65µM	–	?
CC(=O)Nc1ccc(S(=O)(=O)NCCc2csc(-c3cccnc3)n2)cc1	–	8.3µM	–	–
CCN(CC)S(=O)(=O)c1ccc(N2CCCC2)c(C(=O)OCC(=O)/C(C#N)=C(\C)N)c1	–	–	–	9.3µM
O=C(COC(=O)c1ncc(Cl)c(Cl)c1Cl)NC1CCCCCC1	·	–	·	–
Cc1cc(C)cc(NC(=O)CSc2nc(=O)n(CCCN3CCOCC3)c3c2CCCC3)c1	·	?	·	–
CC(=O)N1N=C(c2ccccc2)CC1c1cn(C)c2ccccc12 (stereo not given)	52	–	115	–
CC(=O)Nc1ccc(S(=O)(=O)NCC2CCC(C(=O)N3CCCCC3)CC2)cc1 (stereo not given)	–	–	–	–
Nc1nc(C(c2ccccc2)c2ccccc2)cs1	–	–	–	–
CC(C)N(CC#CC(O)(c1ccccc1)c1ccccc1)CCO	–	2.3µM	–	–
COc1ccc(C)cc1NC(=O)CCNS(=O)(=O)c1ccc2c(c1)CC(C)N2C(C)=O (stereo not given)	–	?	–	–
O=C1CN(C(=O)CSc2nnc3ccccn23)c2ccccc2N1	–	?	–	–
CCNC(=O)N1CCCC(C(=O)c2ccc3cc(OC)ccc3c2)C1 (stereo not given)	20	?	–	?
CCCC(=O)OCC(=O)Nc1ccc(N=Nc2ccccc2)cc1	62	–	84	–

Screens from PubChem BioAssay.
